Test results published in PubChem BioAssay (NCATS).
Inconclusive results are not listed. A call without a number means that no potency is given here. Calls of active or inactive are those of the source. The call rests on the fitted dose curve; in most records, active means well fitted cell-killing curve with a large enough effect; inconclusive means small, poorly fitted or top-dose-only effect, or effect the other way; inactive means no such curve, though single readings can be large or run the other way.
Potency means the concentration at half of the fitted maximal effect.

Assay: Quantitative highthroughput screen to assess conditional lethalithy of SEM cells grown in RPMI1640 with unreated serum (RPMI+s) (AID 1963883); further: nearly all actives have a fitted effect of over 35% in size
Details: SEM B-ALL cells, CellTiter-Glo viability, 48 h; series mostly up to 45.8 µM
Text: Assay Provider: Jason Cantor Ph.D.
Department of Biochemistry
University of Wisconsin-Madison, Madison, WI, USA
Chemical screening studies have identified drug sensitivities across hundreds of cancer cell lines but most putative therapeutics fail to translate. Discovery and development of drug candidates in models that more accurately reflect nutrient levels in human blood is a major challenge. Here we performed high-throughput screens in conventional versus Human Plasma-Like Medium (HPLM) to identify compounds that were "missed" when screening using the artificial culture condition. Sets of conditional anticancer compounds spanned phases of clinical development and included non-oncology drugs were assessed. […] We also traced conditional phenotypes for several chemotherapeutics to availability of HPLM-specific metabolites and confirmed others for compounds whose reported targets are encoded by nonessential genes. Our findings establish generalizable strategies for exploiting conditional lethality in HPLM to reveal therapeutic candidates and mechanisms of action in cancer cells.
Described herein are the results of each viability screens against three cell lines: NOMO1 (an acute myeloid leukemia cell line); P12-Ichikawa (a T-cell acute lymphoblastic leukemia); and SEM (a B-cell ALL). Each assay was screened using 3 different cell culture media: homemade human plasma-Like medium with 10% dialyzed fetal bovine serum (HPLM+ds); RPMI1640 with 10% untreated FBS and 5mM glucose (RPMI+s); and RPMI1640 with 10% dialyzed fetal bovine serum and 5 mM glucose (RPMI+ds).
PROTOCOL TABLE (as described by Inglese J, Shamu CE and Guy RK. 2007)
SEQUENCE No. (e.g., 1, 2, 3, etc.); […] (e.g., Cells, Incubation, Reagent, etc.); VALUE and DESCRIPTION.
1; Cells; 5 uL; white, solid bottom 1536-well Greiner assay plate.
2; Compounds; 23 nL; Kalypsis pin tool (Wako USA) equipped with a 1536-well pin head to transfer to the assay plates.
3; Incubation; 48 hours; 37C incubation.
4; Reagent; 3 uL; CellTiter Glo (Promega).
5; Incubation; 5 min, room temperature
6; Detection; Luminescence, Viewlux PerkinElmer.
NOTES (numbers refer to Sequence numbers above)
1. Briefly, 5 ul of cell reagent was dispensed using a Multidrop Combi Dispenser. The NOMO1 and SEM cells were plated at 500 cells/well and the P12-Ichikawa line at 1000 cells/well.
2. After seeding the cells, 23 nL of MIPE 4.1 library compounds (in DMSO) were added to each plate using a Kalypsys 1536 Pintool dispenser. Bortezomib at final concentration of […] and DMSO were added to each plate as positive and negative controls respectively. For each screen, MIPE 4.1 compounds were added over an eleven-point concentration range […] in 3-fold dilutions.
3. Each plate was covered with a stainless steel gasketed lid to prevent evaporation and incubated for 48 hour at 37C, 95% relative humidity, and 5% CO2.
4-5. Three microliter CellTilter-GloTM luminescent substrate mix (Promega) reagent was added to the assay plate and incubated at room temperature for 5 min.
6. The luminescence signal was measured using a ViewLux (PerkinElmer) multiplate reader with a 2 second exposure time per plate. Data for each compound were normalized as percent viability such that measurements for DMSO and the empty well controls in each plate were defined as 100% and 0%, respectively.
With `CCOc1cc(N)c(Cl)cc1C(=O)NCC1CN(Cc2ccc(F)cc2)CCO1` (stereo not given) the Potency was “inactive”. In the case of `C=C1C(=O)[C@@]23C(CC[C@@H]1[C@H]2O)[C@@]12CO[C@]3(O)[C@@H](O)[C@@H]1C(C)(C)CC[C@@H]2O` (stereo not given in full), the Potency was 3720 nM (active). In the case of `COc1ccc(-c2ccc3cc(C(=O)O)ccc3c2)cc1C12CC3CC(CC(C3)C1)C2`, the Potency was “inactive”. With `C=CCc1cccc(C=NNC(=O)CN2CCN(Cc3ccccc3)CC2)c1O` the Potency was 16600 nM (active). For `COc1cc(OC)c(C(=O)CCCN2CCCC2)c(OC)c1`, the Potency was “inactive”. In the case of `C[C@H](NCc1ccc2c(c1)nc(NC(=O)c1ccc(-c3cn[nH]c3)s1)n2CCc1ccccc1)C(C)(C)C`, the Potency was 526 nM (active). With `CCCCCCCCCC(=O)N[C@@H](Cc1c[nH]c2ccccc12)C(=O)N[C@H](CC(N)=O)C(=O)N[C@@H](CC(=O)O)C(=O)N[C@@H]1C(=O)NCC(=O)N[C@@H](CCCN)C(=O)N[C@@H](CC(=O)O)C(=O)N[C@H](C)C(=O)N[C@@H](CC(=O)O)C(=O)NCC(=O)N[C@H](CO)C(=O)N[C@@H]([C@@H](C)CC(=O)O)C(=O)N[C@@H](CC(=O)c2ccccc2N)C(=O)O[C@@H]1C` the Potency was “inactive”. With `CCN1CCN(c2ccc(Nc3cc(N(C)C(=O)Nc4c(Cl)c(OC)cc(OC)c4Cl)ncn3)cc2)CC1` the Potency was 2090 nM (active). With `COc1ccc(-c2c(-c3ccc(O)cc3O)n[nH]c2C)cc1` the Potency was 19100 nM (active). For `O=C(O)Cc1cccc(OCCCN(Cc2cccc(C(F)(F)F)c2Cl)CC(c2ccccc2)c2ccccc2)c1`, the Potency was “inactive”. In the case of `CC(C)(Sc1ccc(CCN(CCCCC2CCCCC2)C(=O)NC2CCCCC2)cc1)C(=O)O`, the Potency was “inactive”. With `COc1ccc(C2Sc3ccccc3N(CCN(C)C)C(=O)C2OC(C)=O)cc1` (stereo not given) the Potency was “inactive”. With `COc1ccc(-c2nc3ccc(C4=NNC(=O)CC4C)cc3[nH]2)cc1` (stereo not given) the Potency was “inactive”. In the case of `NCC(=O)Nc1ccc(-n2nc(C(F)(F)F)cc2-c2ccc3c(ccc4ccccc43)c2)cc1`, the Potency was “inactive”. With `Cn1c2ccccc2c2c3c(c4c5ccccc5n(CCC#N)c4c21)CNC3=O` the Potency was 526 nM (active). In the case of `Cc1c(C(=O)Nc2ccc(N3C[C@@H](C)O[C@@H](C)C3)nc2)cccc1-c1ccc(OC(F)(F)F)cc1`, the Potency was 1480 nM (active). For `O=c1cc(-c2cccc3c2Sc2ccccc2S3)oc(N2CCOCC2)c1`, the Potency was “inactive”. For `COC(=O)C=CC(=O)OC`, the Potency was 1320 nM (active). With `COc1c(O)cc2c(c1O)[C@@H]1O[C@H](CO)[C@@H](O)[C@H](O)[C@H]1OC2=O` the Potency was 10500 nM (active). For `NC(=O)NN=Cc1ccc([N+](=O)[O-])o1`, the Potency was “inactive”. For `O=C(Nc1ccc([N+](=O)[O-])cc1Cl)c1cc(Cl)ccc1O`, the Potency was 1180 nM (active). For `CC(C)c1ccc2c(c1)c(SC(C)(C)C)c(CC(C)(C)C(=O)O)n2Cc1ccc(Cl)cc1`, the Potency was “inactive”. In the case of `CCOC(=O)N1c2ccc(C(F)(F)F)cc2[C@@H](N(Cc2cc(C(F)(F)F)cc(C(F)(F)F)c2)C(=O)OC)C[C@H]1CC`, the Potency was “inactive”. In the case of `C[C@H](CCC(=O)O)[C@H]1CCC2C3C[C@H](O)[C@@H]4C[C@H](O)CC[C@]4(C)C3CC[C@@]21C` (stereo not given in full), the Potency was “inactive”. In the case of `CC(C)(C)c1[nH]cnc1C=c1[nH]c(=O)c(=Cc2ccccc2)[nH]c1=O`, the Potency was 6.1 nM (active). With `CNC(=O)c1ccccc1Sc1ccc2c(C=Cc3ccccn3)n[nH]c2c1` the Potency was 5260 nM (active). In the case of `COc1cc2nc(N3CCCN(C)CC3)nc(NC3CCN(Cc4ccccc4)CC3)c2cc1OC`, the Potency was 11800 nM (active). With `O=C(CS(=O)Cc1ccco1)NCC=CCOc1cc(CN2CCCCC2)ccn1` (stereo not given) the Potency was “inactive”. For `C=CC(=O)Nc1cc2c(Nc3ccc(F)c(Cl)c3)ncnc2cc1C#CC(C)(C)N1CCN(C)CC1`, the Potency was 2960 nM (active). For `COc1cccc(OC)c1-c1cc(C(=O)NC2(C(=O)O)C3CC4CC(C3)CC2C4)nn1-c1ccnc2cc(Cl)ccc12` (stereo not given), the Potency was “inactive”. In the case of `O=C1C[C@@H](c2ccc(O)cc2)Oc2cc(O)cc(O)c21`, the Potency was “inactive”. For `CC(=O)NCC(=O)N1[C@H]2CC[C@H]1c1cc(Nc3ncc(C(F)(F)F)c(NC4CCC4)n3)ccc12`, the Potency was 105 nM (active). In the case of `CN1CCN(c2ncc(-c3cc(Cl)cc(Cl)c3Cl)c(N)n2)CC1`, the Potency was “inactive”. With `Cc1cc(Nc2ncc3c(n2)N(C)C(=O)N(c2cc(NC(=O)c4cccc(C(F)(F)F)c4)ccc2C)C3)n(C)n1` the Potency was 372 nM (active). For `CN1CCN(CCOc2cc(OC3CCOCC3)c3c(Nc4c(Cl)ccc5c4OCO5)ncnc3c2)CC1`, the Potency was 6620 nM (active). For `CC(C)(C)COc1ccc(-n2cc(C(=O)O)cn2)cc1C#N`, the Potency was “inactive”. In the case of `Cc1cc(N2CCOCC2)cc2[nH]c(-c3c(NC[C@@H](O)c4cccc(Cl)c4)cc[nH]c3=O)nc12`, the Potency was 1660 nM (active). For `O=C(c1ccc(F)cc1)N1CCC[C@H](c2nc(-c3ccc(F)cc3)no2)C1`, the Potency was “inactive”. In the case of `CC1Cc2ccccc2N1NC(=O)c1ccc(Cl)c(S(N)(=O)=O)c1` (stereo not given), the Potency was “inactive”. With `CON(C)C(=O)N1N=C(c2cc(F)ccc2F)S[C@@]1(CCCN)c1ccccc1` the Potency was 11.7 nM (active).
